Experimental data from PubChem BioAssay (NCI).
Where “and” joins values, the source holds several entries; their conditions need not be identical. Identical values can stand only once. This is part of a sample that, as a whole, favours compounds with a hit. Of some 83,000 tested, about 20% had one in any assay.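 Values shown are percent growth following 48 h exposure of cells in 96-well plates to a single concentration of compound; below 10 was considered active.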 Calls of active or inactive are those of the source.

Assays:
Test in all cases: NCI-60 one-dose screen, 48 h (100 = growth as untreated, 0 = no growth, -100 = all killed)
Conditions in all cases: 10 µM unless noted
[1] = test system: NCI-H23 lung
[2] = test system: NCI-H226 lung
[3] = test system: NCI-H322M lung
[4] = test system: HOP-62 NSCLC
[5] = test system: NCI-H460 lung
[6] = test system: HOP-92 NSCLC
[7] = test system: NCI-H522 lung
[8] = test system: A549/ATCC NSCLC
[9] = test system: 786-0 renal
[10] = test system: COLO 205 colon
[11] = test system: DU-145 prostate
[12] = test system: K-562 leukemia
[13] = test system: MALME-3M melanoma
[14] = test system: MDA-MB-231 breast
[15] = test system: RXF 393 renal
[16] = test system: SF-268 CNS
[17] = test system: SF-295 CNS
[18] = test system: SF-539 CNS
[19] = test system: UACC-257 melanoma
[20] = test system: M14 melanoma

SMILES: O=C(Oc1cccc(OC(=O)c2ccccc2)c1)c1ccccc1
- growth [1]: 94.6% (inactive) and 106% (inactive)
- growth [2]: 102% (inactive) and 100% (inactive)
- growth [3]: 101% (inactive) and 97.8% (inactive)
- growth [4]: 90.5% (inactive) and 90% (inactive)
- growth [5]: 107% (inactive) and 94.2% (inactive)
- growth [6]: 73.7% (inactive) and 88.5% (inactive)
- growth [7]: 108% (inactive)
- growth [8]: 57.7% (inactive) and 98.9% (inactive)
- growth [9]: 90% (inactive) and 95.8% (inactive)
- growth [10]: 101% (inactive) and 104% (inactive)
- growth [11]: 111% (inactive) and 105% (inactive)
- growth [12]: 79.3% (inactive) and 88.5% (inactive)
- growth [13]: 119% (inactive) and 110% (inactive)
- growth [14]: 96.2% (inactive) and 107% (inactive)
- growth [15]: 121% (inactive)
- growth [16]: 92% (inactive) and 94.7% (inactive)
- growth [17]: 103% (inactive) and 99% (inactive)
- growth [18]: 96.8% (inactive) and 96.1% (inactive)
- growth [19]: 111% (inactive)
- growth [20]: 116% (inactive) and 99.4% (inactive)

SMILES: COc1c(/C(C)=N/N=c2sc(C(C)=O)nn2-c2ccc(Cl)cc2)c(Oc2ccccc2)c(OC)c2occc12
- growth [1]: 89.6% (inactive) and 98% (inactive)
- growth [2]: 98.9% (inactive) and 97.4% (inactive)
- growth [3]: 89.8% (inactive) and 100% (inactive)
- growth [4]: 88.6% (inactive) and 98.3% (inactive)
- growth [5]: 99.2% (inactive) and 103% (inactive)
- growth [6]: 90.9% (inactive) and 93.5% (inactive)
- growth [7]: 91.5% (inactive) and 79.8% (inactive)
- growth [8]: 108% (inactive) and 102% (inactive)
- growth [9]: 102% (inactive)
- growth [10]: 114% (inactive) and 111% (inactive)
- growth [11]: 110% (inactive) and 109% (inactive)
- growth [12]: 93.9% (inactive) and 101% (inactive)
- growth [13]: 102% (inactive) and 101% (inactive)
- growth [14]: 107% (inactive) and 101% (inactive)
- growth [15]: 113% (inactive)
- growth [16]: 101% (inactive) and 87% (inactive)
- growth [17]: 95.8% (inactive) and 105% (inactive)
- growth [18]: 103% (inactive) and 93.7% (inactive)
- growth [19]: 106% (inactive) and 113% (inactive)
- growth [20]: 113% (inactive) and 96.2% (inactive)

SMILES: CC(C)Cc1ccc(C(C)C(=O)NCc2ccc(Cn3c(=O)sn(CCCI)c3=O)cc2)cc1 (stereo not given)
- growth [1]: 92% (inactive) and -78.3% (active)
- growth [2]: 83.8% (inactive) and 4.03% (active)
- growth [3]: 98.2% (inactive) and 59.4% (inactive)
- growth [4]: -56.2% (active)
- growth [5]: 99.6% (inactive) and 3.28% (active)
- growth [6]: 73.6% (inactive) and -67.5% (active)
- growth [7]: 69% (inactive) and -55.6% (active)
- growth [8]: 95.4% (inactive) and -54.7% (active)
- growth [9]: 94.3% (inactive) and -88.9% (active)
- growth [10]: -62.4% (active)
- growth [11]: 94% (inactive) and -88.2% (active)
- growth [12]: 3.55% (active)
- growth [13]: 92.4% (inactive) and -74.4% (active)
- growth [14]: 92.1% (inactive) and -62% (active)
- growth [15]: -94.8% (active)
- growth [16]: 91% (inactive) and -64.5% (active)
- growth [17]: 96.1% (inactive) and 35.9% (inactive)
- growth [18]: 88.7% (inactive) and -96.6% (active)
- growth [19]: 77.8% (inactive) and -19.9% (active)
- growth [20]: 88.8% (inactive) and -66.9% (active)

SMILES: Fc1ccccc1Nc1n[nH]c(=S)s1
- growth [1]: 108% (inactive)
- growth [2]: 107% (inactive)
- growth [3]: 128% (inactive)
- growth [4]: 108% (inactive)
- growth [5]: 109% (inactive)
- growth [6]: 100% (inactive)
- growth [7]: 108% (inactive)
- growth [8]: 101% (inactive)
- growth [9]: 101% (inactive)
- growth [10]: 108% (inactive)
- growth [11]: 110% (inactive)
- growth [12]: 107% (inactive)
- growth [13]: 127% (inactive)
- growth [14]: 109% (inactive)
- growth [15]: 116% (inactive)
- growth [16]: 91.5% (inactive)
- growth [17]: 126% (inactive)
- growth [18]: 105% (inactive)
- growth [19]: 103% (inactive)
- growth [20]: 109% (inactive)

SMILES: CN(C)c1ccc(C(Cc2ccc3ccccc3n2)Cc2ccc3ccccc3n2)cc1
- growth [1]: 38.6% (inactive) and 65.5% (inactive)
- growth [2]: 61.4% (inactive) and 71.9% (inactive)
- growth [3]: 66.9% (inactive) and 86% (inactive)
- growth [4]: 70.9% (inactive) and 84.4% (inactive)
- growth [5]: 26.5% (inactive) and 73.7% (inactive)
- growth [6]: -4.12% (active) and 50.7% (inactive)
- growth [7]: 45.3% (inactive) and 90.3% (inactive)
- growth [8]: 45% (inactive) and 91.1% (inactive)
- growth [9]: 31.4% (inactive) and 90.9% (inactive)
- growth [10]: 43.5% (inactive)
- growth [11]: 81.9% (inactive)
- growth [12]: 29.8% (inactive) and 85.6% (inactive)
- growth [13]: 64.8% (inactive) and 106% (inactive)
- growth [14]: 58.2% (inactive) and 64% (inactive)
- growth [15]: 73.6% (inactive) and 85.5% (inactive)
- growth [16]: 68.3% (inactive) and 95.3% (inactive)
- growth [17]: 24.7% (inactive) and 64.9% (inactive)
- growth [18]: 67.6% (inactive) and 106% (inactive)
- growth [19]: 32.4% (inactive) and 99% (inactive)
- growth [20]: 27.2% (inactive) and 75.5% (inactive)
